The text below walks through data of PubChem BioAssay (NCATS).

Unmarked numbers belong to inactive results. Inconclusive results are not listed. Active and inactive are the calls of the source. Unless noted, calls follow the shape of the dose curve; as a rule, active = well fitted curve in the direction sought with a large enough effect; inconclusive = small, poorly fitted or top-dose-only effect, or another doubt; inactive = no such curve, though single readings can be large; an effect the other way counts as inactive or inconclusive.

The target of assay [1] is DNA repair nuclease/redox regulator APEX1 (Homo sapiens) (UniProt P27695). As to the kind of experiment: qHTS Validation Assay for Inhibitors of the Human Apurinic/apyrimidinic Endonuclease 1 (APE1) (AID 1705;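 also: TAMRA fluorescence gain over two minutes as APE1 cuts a quenched THF abasic duplex; series mostly up to about 57 µM; % is scaled to controls: 0 for no effect and ±100 for the full control effect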). In short, it runs like this: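 Substrate: 50 nM final fluorophore/quencher THF-abasic duplex. Enzyme preincubated with compounds 15 min, RT. Progress derived from fluorescence difference, third minus first kinetic read.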

Assay [2] in a line: Counterscreen for APE1 Inhibitors: Fluorescent Dye Displacement Validation Assay (AID 1707).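 Also: plate controls were ThO with dsDNA and no compound for no effect and ThO without dsDNA for full effect.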 In short, it runs like this:
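Counterscreen flags promiscuous DNA binders: compounds displacing ThO from duplex DNA (abasic THF site, 50 nM) reduce 540 nm emission (480 nm excitation). ThO 250 nM final; Tris-HCl pH 7.5 with NaCl, MgCl2 and Tween-20.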
For orientation: The purpose of a counterscreen is to sort out artefacts and off-target activity.

The target in assay [3] is Endonuclease 4 (Escherichia coli (strain K12)) (UniProt P0A6C1). The assay can be described thus: Counterscreen for APE1 Inhibitors: qHTS Validation Assay for Inhibitors of Endonuclease IV (AID 1708). Also: % is scaled to controls: 0 for no effect and ±100 for the full control effect. The procedure, abridged:
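Enzyme (2 nM) + compound, 15 min RT; add 50 nM TAMRA/BHQ-2 THF-site dsDNA; kinetic read ex525/em598, 3 reads/60 s; activity = read 3 − read 1. Buffer Tris pH 7.5, 50 mM NaCl, 2 mM MgCl2, DTT, Tween-20.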

Assay [4] is described as follows: qHTS for differential inhibitors of proliferation of Plasmodium falciparum line Dd2 (AID 1882). Also: nearly all actives have a fitted effect of over 65% in size. Also: potency is read from the fitted curve at half-maximal effect. To be noted: Potency: Plasmodium falciparum Dd2 proliferation inhibition. In short, it runs like this: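 SYBR Green DNA fluorescence (ex 485, em 535 nm) after overnight lysis quantifies parasite growth; compound exposure lasted 72 h at 37 C on infected red cells at 2.5% hematocrit, 0.3% parasitemia (final). Artemisinin 0.29 uM and vehicle wells define normalization.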

Assay [5] in a line: qHTS for differential inhibitors of proliferation of Plasmodium falciparum line W2 (AID 1883).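 Also: potency is read from the fitted curve at half-maximal effect; parasites grown with compound for 72 h before lysis and staining.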 To be noted: Potency: Plasmodium falciparum W2 proliferation inhibition. (In general: Quantitative high-throughput screening tests each substance at several concentrations.)
Assay [6] is described as follows: qHTS for differential inhibitors of proliferation of Plasmodium falciparum line HB3 (AID 1886).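 Also: parasites grown with compound for 72 h before SYBR Green readout.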 Also: potency is read from the fitted curve at half-maximal effect. As to conditions: Potency: Plasmodium falciparum HB3 proliferation inhibition.
Assay [7] can be described thus: qHTS Assay for Modulators of Human Peripheral Myelin Protein 22 (PMP22) Expression/Activity (AID 1967; active = well fitted curve in the direction sought with a large enough effect in the signal ratio; the % refers to the signal ratio;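 also: 0% = untreated cells and 100% end not stated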). The procedure, abridged:
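Engineered MSC80 cells, Pmp22-promoter green and EF-alpha red luciferase reporters; 24h compound treatment at 37 °C. Concentration-response fits on green, red and ratio signals, each overlap-corrected, with %Activity normalized to untreated wells.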

For assay [8], the target named is ATP-dependent DNA helicase Q1 (Homo sapiens) (UniProt P46063). The assay can be described thus: qHTS Validation Assay for Inhibitors of RecQ-Like Dna Helicase 1 (RECQ1) (AID 2353).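 Also: plate controls were DMSO vehicle for no effect and enzyme-free control for full effect.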 The procedure, abridged:
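RECQ1T1 50 nM; forked duplex (20 bp + 30-nt ss tails) 200 nM, ATP 2 mM final; pH 8.0, 2 mM MgCl2, 2.5 ug/ml poly(dI-dC); 15 min compound preincubation; discontinuous kinetic read over 2 h at RT.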

Assay [9] can be described thus: Validation screen for small molecules that induce DNA re-replication in MCF 10A normal breast cells (AID 463097). Also: nearly all actives have a fitted effect of over 60% in size. Also: potency is read from the fitted curve at half-maximal effect. The procedure, abridged: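 Following 48 hr compound incubation (37 C, 5% CO2), MCF 10A cells receive Hoechst for 40 min at 37 C. Nuclei are then scanned (excitation 405 nm, emission 500-530 nm) for total fluorescence intensity.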
The target in assay [10] is M-phase phosphoprotein 8 (Homo sapiens) (UniProt Q99549). The assay can be described thus: qHTS Validation Assay for Inhibitors for MPP8 Chromodomain Interactions with Methylated Histone Tails (AID 488949). Also: nearly all actives have a fitted effect of over 55% in size. Also: potency is read from the fitted curve at half-maximal effect. The procedure, abridged:
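Chemiluminescent proximity assay: histidine-tag capture via nickel acceptor beads, biotin peptide via streptavidin donor beads. Protein and peptide each at 50 nM, pH 7.4, with 30 min incubations at room temperature for complex formation, compound exposure and bead binding.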

Assay [11] addresses Galactokinase (Homo sapiens) (UniProt P51570). The assay can be described thus: qHTS Validation Assay for Inhibitors of Human Galactokinase (GALK) (AID 493189). Also: 0% is about no effect. In short, it runs like this:
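Enzyme activity is inferred from ATP consumption: human GALK phosphorylates galactose (100 uM) using 35 uM ATP for 1 h at room temperature, and luciferase-based Kinase-Glo Plus reports unconsumed ATP.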

Assay [12] in a line: Validation screen for small molecules that induce DNA re-replication in SW480 colon adenocarcinoma cells (AID 504364). Also: 0% is about no effect. In short, it runs like this:
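Image-based qHTS: compounds were incubated with SW480 cells for 48 hr, nuclei stained with Hoechst, and per-nucleus fluorescence intensity scanned to flag cells with excess DNA content.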

The target in assay [13] is Voltage-gated inwardly rectifying potassium channel KCNH2 (Homo sapiens) (UniProt Q12809). The assay can be described thus: qHTS Assay for Small Molecule Inhibitors of the Human hERG Channel Activity (AID 588834).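 Also: lower thallium flux fluorescence means stronger hERG block; nearly all actives have a fitted effect of over 50% in size.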 Also: potency is read from the fitted curve at half-maximal effect. The procedure, abridged: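 Homogeneous FluxOR thallium flux assay using hERG-expressing U2OS cells (BacMam). Compound treatment about 10 minutes preceded stimulation; reduced fluorescence taken as channel block.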

Assay [14] has as its target Rap guanine nucleotide exchange factor 3 (Homo sapiens) (UniProt O95398). As to the kind of experiment: Counterscreen qHTS for antagonist of cAMP-regulated guanine nucleotide exchange factor 3 (EPAC1) (AID 1645888).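 Also: fluorescence loss as bound BODIPY-GDP is released from Rap1B; % of control where 0% means no effect.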 The procedure, abridged: (§1)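 Measured: fluorescence of BODIPY-GDP bound to Rap1B, which falls as exchange proceeds. Conditions include 50 uM competing GDP, 5 and 30 min reads, and a later cAMP challenge for antagonist detection.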

Assay [15] has the same target. As to the kind of experiment: Counterscreen qHTS for agonist of cAMP-regulated guanine nucleotide exchange factor 3 (EPAC1) (AID 1645889). Also: potency is read from the fitted curve at half-maximal effect; nearly all actives have a fitted effect of over 40% in size. In short, it runs like this: as §1
Assay [16] can be described thus: qHTS for differential inhibitors of proliferation of Plasmodium falciparum line GB4 (AID 1816).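 Also: parasite growth measured after 72 h incubation.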 Also: potency is read from the fitted curve at half-maximal effect. As to conditions: Potency: Plasmodium falciparum GB4 proliferation inhibition.
Assay [17] in a line: qHTS for differential inhibitors of proliferation of Plasmodium falciparum line 3D7 (AID 1876). Also: potency is read from the fitted curve at half-maximal effect.
The nature of assay [18]: qHTS for differential inhibitors of proliferation of Plasmodium falciparum line D10 (AID 1877).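 Also: parasites grown with compound for 72 h before DNA staining.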 Also: potency is read from the fitted curve at half-maximal effect.
For assay [19], the target named is Ferritin light chain (Equus caballus) (UniProt P02791). The assay can be described thus: qHTS Validation Assay for Identification of Novel General Anesthetics (AID 2323). Also: series mostly up to about 77 µM; % is scaled to controls: 0 for no effect and ±100 for the full control effect. In short, it runs like this: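 Normalized fluorescence response, scaled between free 1-AMA and 1-AMA/apoferritin complex, fitted to a four-parameter Hill equation for concentration-effect values. Binding mix: 10 uM horse-spleen apoferritin, 50% saturated 1-AMA in PBS; read 380/535 nm after 10 min.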

The nature of assay [20]: Quantitative high throughput screen for delayed death inhibitors of the malarial parasite plastid, 96 hour incubation (AID 488745). Also: nearly all actives have a fitted effect of over 70% in size. Also: potency is read from the fitted curve at half-maximal effect. In short, it runs like this:
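Readout is firefly luciferase luminescence from an integrated reporter in P. falciparum; lower signal marks inhibited growth. Cultures at 2% hematocrit and 0.1% parasitemia were treated with compound across two generations (96 h, 37 C, 5% CO2).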

Assay [21] deals with Thyrotropin-releasing hormone receptor (Homo sapiens) (UniProt P34981). As to the kind of experiment: qHTS for Small Molecule Agonists and Allosteric Enhancers of Human TRH Receptor: Validation Screen for Agonists (AID 493127;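 active = calcium activation more than 3 SD above the typical response in the agonist read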;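 also: intracellular calcium rise by fluo-8 fluorescence before TRH EC20 addition; 0% is about no effect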). As to conditions: TRH receptor agonist cell assay; at 2 µM; hits give high values. In short, it runs like this: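 Compounds are added by online pintool to dye-loaded TRHR cells while fluorescence is recorded every second. A rise in calcium signal during the agonist read marks activation; a later 10 nM TRH addition (EC20) serves the separate enhancer mode.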

For assay [22], the target named is RecQ-like DNA helicase BLM (Homo sapiens) (UniProt P54132). As to the kind of experiment: qHTS Validation Assay for Inhibitors of Bloom's syndrome helicase (BLM) (AID 2364). Also: potency is read from the fitted curve at half-maximal effect. The procedure, abridged:
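BLM 50 nM in 25 mM Tris-HCl pH 8.0, 5 mM NaCl, 2 mM MgCl2, 1 mM DTT, 0.01% Tween-20, 2.5 ug/ml poly(dI-dC); 15 min cpd preinc, RT. Start: 200 nM forked DNA + 2 mM ATP (final). TAMRA read, 2 reads 2 h apart.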

Assay [23] addresses Transient receptor potential cation channel subfamily V member 1 (Homo sapiens) (UniProt Q8NER1). As to the kind of experiment: HTS Assay for Compounds that Act as Enhancers of the Vanilloid Receptor 1 (AID 488979). Also: 0% is about no effect. The procedure, abridged: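 TRPV1-expressing cells loaded with Fluo-8 calcium dye; compounds added and calcium influx read kinetically for 3 min (agonist phase), then capsaicin at EC20 added and read 2 min more for enhancement. Fluorescence ex 480/em 520 nm.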

A short description of assay [24]: qHTS for differential inhibitors of proliferation of Plasmodium falciparum line 7G8 (AID 1815).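 Also: potency is read from the fitted curve at half-maximal effect; parasite growth measured after three days of incubation.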

Chain of Transient receptor potential cation channel subfamily V member 1 (Homo sapiens) (Q8NER1 whole entry, looked up): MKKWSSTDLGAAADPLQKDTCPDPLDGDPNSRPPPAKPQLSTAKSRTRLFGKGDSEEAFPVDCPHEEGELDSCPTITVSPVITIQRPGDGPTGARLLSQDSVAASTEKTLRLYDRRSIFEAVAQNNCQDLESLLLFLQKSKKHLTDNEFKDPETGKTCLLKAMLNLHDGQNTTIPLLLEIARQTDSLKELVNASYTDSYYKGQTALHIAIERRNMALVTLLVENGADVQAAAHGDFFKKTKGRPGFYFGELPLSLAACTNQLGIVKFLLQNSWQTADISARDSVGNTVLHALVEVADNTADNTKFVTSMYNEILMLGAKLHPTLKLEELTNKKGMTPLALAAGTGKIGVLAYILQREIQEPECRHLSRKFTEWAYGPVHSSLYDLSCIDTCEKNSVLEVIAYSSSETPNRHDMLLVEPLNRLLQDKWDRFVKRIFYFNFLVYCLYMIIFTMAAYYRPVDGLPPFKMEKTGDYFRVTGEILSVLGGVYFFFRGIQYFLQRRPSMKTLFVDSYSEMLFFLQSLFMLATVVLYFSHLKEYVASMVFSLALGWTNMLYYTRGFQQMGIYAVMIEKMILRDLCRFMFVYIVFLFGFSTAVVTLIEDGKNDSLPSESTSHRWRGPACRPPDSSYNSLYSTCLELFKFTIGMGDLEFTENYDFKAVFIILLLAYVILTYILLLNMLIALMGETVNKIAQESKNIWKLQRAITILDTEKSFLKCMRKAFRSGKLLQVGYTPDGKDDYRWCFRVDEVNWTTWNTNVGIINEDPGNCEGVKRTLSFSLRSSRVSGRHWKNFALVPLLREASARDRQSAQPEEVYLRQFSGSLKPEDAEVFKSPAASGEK
Chain of DNA repair nuclease/redox regulator APEX1 (Homo sapiens) (P27695 whole entry, looked up): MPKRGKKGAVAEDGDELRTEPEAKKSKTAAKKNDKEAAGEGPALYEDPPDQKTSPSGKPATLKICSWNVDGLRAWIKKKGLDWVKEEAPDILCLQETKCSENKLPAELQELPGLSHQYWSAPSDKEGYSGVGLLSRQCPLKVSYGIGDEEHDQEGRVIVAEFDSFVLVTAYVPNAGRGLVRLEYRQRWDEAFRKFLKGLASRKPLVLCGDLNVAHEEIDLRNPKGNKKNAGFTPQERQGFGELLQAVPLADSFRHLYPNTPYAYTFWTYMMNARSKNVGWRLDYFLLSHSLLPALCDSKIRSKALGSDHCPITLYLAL
Chain of Ferritin light chain (Equus caballus) (P02791 2-175 limits assumed): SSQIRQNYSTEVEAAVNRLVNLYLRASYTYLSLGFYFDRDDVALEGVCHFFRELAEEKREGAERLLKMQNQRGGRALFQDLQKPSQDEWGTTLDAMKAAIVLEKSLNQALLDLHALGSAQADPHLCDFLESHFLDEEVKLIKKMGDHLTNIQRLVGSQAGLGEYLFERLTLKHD
Chain of Thyrotropin-releasing hormone receptor (Homo sapiens) (P34981 whole entry, looked up): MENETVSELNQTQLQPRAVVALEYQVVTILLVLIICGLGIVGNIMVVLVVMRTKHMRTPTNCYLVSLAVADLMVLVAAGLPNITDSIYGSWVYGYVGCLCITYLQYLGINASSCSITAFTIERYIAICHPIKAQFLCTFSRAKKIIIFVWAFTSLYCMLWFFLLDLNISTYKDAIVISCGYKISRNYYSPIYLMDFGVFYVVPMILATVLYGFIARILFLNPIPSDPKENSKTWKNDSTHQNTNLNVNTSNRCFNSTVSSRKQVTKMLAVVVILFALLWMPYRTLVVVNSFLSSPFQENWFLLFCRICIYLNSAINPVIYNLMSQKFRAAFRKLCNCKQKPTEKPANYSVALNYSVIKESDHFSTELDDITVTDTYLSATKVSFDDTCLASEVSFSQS
Chain of Galactokinase (Homo sapiens) (P51570 whole entry, looked up): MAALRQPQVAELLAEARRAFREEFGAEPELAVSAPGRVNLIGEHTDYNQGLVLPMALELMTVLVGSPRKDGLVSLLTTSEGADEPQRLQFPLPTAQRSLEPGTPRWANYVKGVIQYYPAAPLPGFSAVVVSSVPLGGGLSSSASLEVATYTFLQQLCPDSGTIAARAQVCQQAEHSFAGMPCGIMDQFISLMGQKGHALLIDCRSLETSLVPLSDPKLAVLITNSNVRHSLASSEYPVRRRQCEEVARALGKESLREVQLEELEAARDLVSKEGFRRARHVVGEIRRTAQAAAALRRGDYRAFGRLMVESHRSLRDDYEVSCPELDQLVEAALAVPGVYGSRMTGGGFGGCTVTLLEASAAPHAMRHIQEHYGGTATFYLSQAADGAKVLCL
Chain of ATP-dependent DNA helicase Q1 (Homo sapiens) (P46063 whole entry, looked up): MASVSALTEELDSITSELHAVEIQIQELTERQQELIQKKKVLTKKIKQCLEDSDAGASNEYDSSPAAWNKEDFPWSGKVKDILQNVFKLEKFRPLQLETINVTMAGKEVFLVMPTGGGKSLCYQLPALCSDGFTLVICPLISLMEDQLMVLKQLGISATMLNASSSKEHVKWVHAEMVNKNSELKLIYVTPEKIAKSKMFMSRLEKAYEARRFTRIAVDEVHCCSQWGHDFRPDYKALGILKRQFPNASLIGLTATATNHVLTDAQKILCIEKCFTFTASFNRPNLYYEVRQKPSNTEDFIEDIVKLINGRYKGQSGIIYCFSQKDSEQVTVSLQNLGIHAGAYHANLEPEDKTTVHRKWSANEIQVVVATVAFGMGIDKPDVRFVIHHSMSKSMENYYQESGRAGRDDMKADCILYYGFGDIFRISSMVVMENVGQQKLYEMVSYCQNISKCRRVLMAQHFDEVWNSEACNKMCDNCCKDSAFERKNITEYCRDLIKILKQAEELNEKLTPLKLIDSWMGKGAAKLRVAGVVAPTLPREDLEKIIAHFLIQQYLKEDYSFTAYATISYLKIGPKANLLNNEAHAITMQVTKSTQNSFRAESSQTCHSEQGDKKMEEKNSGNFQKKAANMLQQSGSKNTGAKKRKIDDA
Chain of Rap guanine nucleotide exchange factor 3 (Homo sapiens) (O95398 whole entry, looked up): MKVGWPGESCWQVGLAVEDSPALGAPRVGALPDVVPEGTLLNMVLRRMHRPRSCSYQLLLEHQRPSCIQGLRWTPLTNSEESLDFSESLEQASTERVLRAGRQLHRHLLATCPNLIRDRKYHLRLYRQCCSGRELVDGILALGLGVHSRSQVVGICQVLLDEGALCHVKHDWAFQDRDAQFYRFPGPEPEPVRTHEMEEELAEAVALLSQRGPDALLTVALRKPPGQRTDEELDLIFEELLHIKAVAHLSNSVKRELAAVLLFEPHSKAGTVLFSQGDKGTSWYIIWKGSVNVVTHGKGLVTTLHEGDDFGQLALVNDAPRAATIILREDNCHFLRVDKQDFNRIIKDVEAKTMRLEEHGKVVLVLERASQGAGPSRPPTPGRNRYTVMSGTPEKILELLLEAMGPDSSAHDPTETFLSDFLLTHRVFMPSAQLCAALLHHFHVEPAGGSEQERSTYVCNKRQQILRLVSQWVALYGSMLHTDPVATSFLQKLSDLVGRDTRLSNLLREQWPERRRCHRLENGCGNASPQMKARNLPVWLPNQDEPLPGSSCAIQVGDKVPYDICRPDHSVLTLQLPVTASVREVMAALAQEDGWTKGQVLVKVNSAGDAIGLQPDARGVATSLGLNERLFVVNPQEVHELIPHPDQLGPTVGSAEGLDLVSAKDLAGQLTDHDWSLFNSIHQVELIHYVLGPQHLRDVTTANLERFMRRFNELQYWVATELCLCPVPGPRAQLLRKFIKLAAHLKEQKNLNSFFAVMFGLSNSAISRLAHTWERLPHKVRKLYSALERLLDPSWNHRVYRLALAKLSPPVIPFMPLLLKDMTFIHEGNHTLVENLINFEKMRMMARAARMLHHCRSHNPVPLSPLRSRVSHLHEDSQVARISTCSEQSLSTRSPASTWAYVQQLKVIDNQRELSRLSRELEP
Chain of M-phase phosphoprotein 8 (Homo sapiens) (Q99549 whole entry, looked up): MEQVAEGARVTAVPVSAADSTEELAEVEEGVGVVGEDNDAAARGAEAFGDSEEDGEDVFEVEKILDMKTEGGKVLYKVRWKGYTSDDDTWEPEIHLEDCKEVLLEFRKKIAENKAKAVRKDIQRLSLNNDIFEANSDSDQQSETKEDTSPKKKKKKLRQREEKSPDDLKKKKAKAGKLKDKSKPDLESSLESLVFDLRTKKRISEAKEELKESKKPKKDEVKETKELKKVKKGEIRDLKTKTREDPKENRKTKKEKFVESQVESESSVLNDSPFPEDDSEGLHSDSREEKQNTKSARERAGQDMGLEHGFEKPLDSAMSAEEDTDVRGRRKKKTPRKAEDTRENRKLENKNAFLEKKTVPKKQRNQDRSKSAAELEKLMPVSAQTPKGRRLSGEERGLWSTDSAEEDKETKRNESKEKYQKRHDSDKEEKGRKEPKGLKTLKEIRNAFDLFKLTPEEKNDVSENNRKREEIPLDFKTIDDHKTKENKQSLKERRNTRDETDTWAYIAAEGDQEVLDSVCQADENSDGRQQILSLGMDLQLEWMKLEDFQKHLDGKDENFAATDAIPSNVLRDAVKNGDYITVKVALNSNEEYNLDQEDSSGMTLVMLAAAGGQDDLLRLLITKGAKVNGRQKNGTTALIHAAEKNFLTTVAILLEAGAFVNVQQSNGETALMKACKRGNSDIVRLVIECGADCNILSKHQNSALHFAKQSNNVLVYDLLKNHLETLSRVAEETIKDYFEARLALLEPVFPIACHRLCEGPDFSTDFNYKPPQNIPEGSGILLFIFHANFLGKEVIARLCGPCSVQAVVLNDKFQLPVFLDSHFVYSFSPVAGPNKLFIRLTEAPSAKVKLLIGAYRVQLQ

Take `C[C@]12C[C@H](O)C3[C@@H](CCC4=CC(=O)CC[C@@]43C)[C@@H]1CC[C@@H]2C(=O)CO` (stereo partly drawn): the Potency result in assay [1], in assay [3], in assay [4], in assay [6], in assay [9] and in assay [10] was “inactive” throughout. Besides, the Potency entry in assay [12] and in assay [13] was “inactive” each time. Further, the compound was classed as inactive in assay [2], in [7], in assay [8] and in assay [11]. Also, the Potency in assay [5] was 11.2 µM (active).

`CCC(=O)N(CCC(c1ccccc1)c1ccco1)Cc1cccs1` (stereo not drawn): the Potency result in assay [14] was “inactive”.

On to `Oc1ccc(/C(Cc2ccccn2)=N\Nc2ccccc2)c(O)c1`, for which, in assay [14], the Potency result was “inactive”.

Take `O=C(NCCC1CCCCN1S(=O)(=O)c1ccc(Cl)cc1)C(=O)NCc1ccco1` (stereo not drawn): the Potency in assay [15] is 89.1 µM (active).

Consider `COc1ccc(-c2nc3ccccc3nc2-c2ccccc2)cc1OC`, for which the Potency entry in assay [14] is “inactive”.

With `COc1cc(C)nc(N2CCCC(C(=O)Nc3cc(Cl)ccc3OC)C2)n1` (stereo not drawn), the Potency result in [14] was “inactive”.

Turning to `O=c1cc(Cl)c(-c2ccccc2)nn1Cc1ccc(Cl)cc1`, the Potency entry in assay [14] was “inactive”.

With `CC[C@H](C)C(=O)O[C@H]1CCC=C2C=C[C@H](C)[C@H](CC[C@@H]3C[C@H](O)CC(=O)O3)C21` (stereo partly drawn), the Potency result in assay [1], in [3], in assay [16], in [17], in assay [18] and in [4] was “inactive” each time. The Potency entry in assay [6], in assay [20], in assay [10] and in assay [12] was “inactive” throughout. The result in assay [2], in assay [19], in assay [8] and in [11] was inactive. For the same compound, in assay [21], the activation was -5%.

Take `N#CC(Cc1ccc(O)c(O)c1)C(=O)N1CCc2ccccc21` (stereo not drawn): the Potency result in [1], in assay [3] and in assay [9] was “inactive” each time. For the same compound, the outcome in assay [2], in [8], in [23] and in [11] was inactive. In addition, the Potency is 7.08 µM (active) in assay [16]; 3.55 µM (active) in assay [17]; 3.55 µM (active) in assay [5]; 25.1 µM (active) in [22]; 17.8 µM (active) in [10]. Further, the activation in assay [21] was 3.94%.

As to `Cc1c(C)c2c(c(C)c1O)CCC(C)(CN1CCN(c3cc(N4CCCC4)nc(N4CCCC4)n3)CC1)O2` (stereo not drawn), the Potency result in [1] was “inactive”. The outcome in [2], in assay [19], in assay [8], in assay [23] and in assay [11] was inactive. The Potency was 0.562 µM (active) in assay [24]; 0.501 µM (active) in assay [16]; 0.891 µM (active) in [17]; 0.501 µM (active) in assay [18]; 1.26 µM (active) in assay [4]; 0.355 µM (active) in assay [5]. Besides, the Potency in assay [6] was 0.891 µM (active); in assay [9], 4.47 µM (active); in assay [20] it was 1.65 µM (active); in assay [10], 11.2 µM (active); in [13] it was 7.08 µM (active). Besides, the activation in [21] was -7.62%.

In the case of `CC(=O)SC1CC2=CC(=O)CC[C@]2(C)C2CC[C@@]3(C)[C@@H](CC[C@@]34CCC(=O)O4)C12` (stereo partly drawn), the Potency result in assay [1], in [3], in [10] and in assay [12] was “inactive” in each case. Also, the result in assay [2], in assay [19], in [8], in assay [23] and in assay [11] was inactive. Also, the Potency in assay [24] is 11.2 µM (active); in assay [16], 7.94 µM (active); in assay [5] it was 7.08 µM (active). In assay [21], the activation is 1.19%.
